43 sequences from publication PMC10726135, “HNF4α isoforms regulate the circadian balance between carbohydrate and lipid metabolism in the liver” can be followed below.

In all, about 18,000 sequences were measured (“log2 normalized intensity”: median about 0.39, highest 2% from about 6.6 on). This excerpt belongs to a sample that is enriched for the highest values.

The target in the assay is T1, HNF4alpha2 (COS-7 nuclear extract) (Homo sapiens, UniProt P41235 1-474).
T1 sequence: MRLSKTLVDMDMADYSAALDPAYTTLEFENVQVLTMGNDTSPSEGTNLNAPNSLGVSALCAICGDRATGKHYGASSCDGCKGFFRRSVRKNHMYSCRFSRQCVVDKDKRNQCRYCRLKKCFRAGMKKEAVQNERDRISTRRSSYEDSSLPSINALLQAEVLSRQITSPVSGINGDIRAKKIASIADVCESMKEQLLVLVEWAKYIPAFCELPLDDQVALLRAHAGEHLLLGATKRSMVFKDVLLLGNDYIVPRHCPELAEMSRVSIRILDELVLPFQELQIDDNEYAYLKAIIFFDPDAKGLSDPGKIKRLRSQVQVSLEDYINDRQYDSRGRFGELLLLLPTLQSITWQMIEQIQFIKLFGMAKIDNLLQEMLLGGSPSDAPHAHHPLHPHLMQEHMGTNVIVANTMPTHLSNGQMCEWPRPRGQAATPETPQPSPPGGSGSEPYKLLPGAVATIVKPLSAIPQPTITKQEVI
Briefly: protein-binding microarray; COS-7 nuclear extract on double-stranded Agilent 4x180k PBM; binding buffer, salt, pH and temperature not given in the material; high values mean tight binding. The note with it: chain copies: 2; label: 3' end of strand 1 on the slide; dsDNA, one strand shown. A digest of the protocol: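 Nuclear extracts came from COS-7 cells transiently transfected by CaPO4 with a human HNF4α isoform expression vector. They were applied to a custom Agilent SurePrint G3 4x180k array of ~60-nt oligonucleotides, made double-stranded, with ~44,000 test sequences spotted in quadruplicate. Bound HNF4α was imaged at 2-µm resolution on an Agilent G2565CA scanner. Binding signal was taken as background-corrected, normalized gProcessedSignal from Agilent software.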
Turning to “TTCCCTTGTTTACCTTGGTGTTTCTTTGATGCCTAGGGAGATTAGAGTATCGGTCGA”, the binding signal came out at 1.68 log2 normalized intensity.

With “CTTCGTCCTGAGCAGTCCCTTCCCCCCTCCGCCTAGGGAGATTAGAGTATCGGTCGA”, the binding signal stood at 5.36 log2 normalized intensity.

In the case of “ATCCTTATCTTGTAGAAAAGTGCATGGATTGCCTAGGGAGATTAGAGTATCGGTCGA”, the binding signal was found to be 0.836 log2 normalized intensity.

Consider “ATCCCGTGGACTTTGCCTGCCCATCCCGTGGCCTAGGGAGATTAGAGTATCGGTCGA”, for which the binding signal is 3.13 log2 normalized intensity.

For the sequence “TGTGAAGAGTGTGGACTTTCACCTCCACCAGCCTAGGGAGATTAGAGTATCGGTCGA”, the binding signal stood at 6.06 log2 normalized intensity.

In the case of “TCTTGGAATGTTGAACCTTTCTTTGTCTTTGCCTAGGGAGATTAGAGTATCGGTCGA”, the binding signal came out at 2.24 log2 normalized intensity.

Regarding “CCTGGTGACCTTTGTTTGGTCAAATACCTAGCCTAGGGAGATTAGAGTATCGGTCGA”, the binding signal was 2.9 log2 normalized intensity.

“ACCCTTTGAGTCCTTCATGGCTACCCTTCAGCCTAGGGAGATTAGAGTATCGGTCGA”: the binding signal was 0.859 log2 normalized intensity.

Take “GGCCTGATAGATTTTGCATTGCTCACATAGGCCTAGGGAGATTAGAGTATCGGTCGA”: the binding signal was determined as -0.988 log2 normalized intensity.

“TACCTGTGCAGATATTTAACCTTTGATCTGGCCTAGGGAGATTAGAGTATCGGTCGA”: the binding signal stood at 7.34 log2 normalized intensity.

For the sequence “CATGTTAATTTAAATAACAAGGATAGCGTCGCCTAGGGAGATTAGAGTATCGGTCGA”, the binding signal worked out at -0.878 log2 normalized intensity.

In the case of “GTGACCTTTGACCTCAGAGAGCCGGAAACTGCCTAGGGAGATTAGAGTATCGGTCGA”, the binding signal was found to be 7.21 log2 normalized intensity.

Take “TCTTTGCCCTCTTGGTATCAGCTTTGAGACGCCTAGGGAGATTAGAGTATCGGTCGA”: the binding signal was 1.42 log2 normalized intensity.

Turning to “ATGCCCCATGGTAAGAACTACAGTTGACCTGCCTAGGGAGATTAGAGTATCGGTCGA”, the binding signal stood at 4.18 log2 normalized intensity.

On to “CCAGGGACTTTGAACACTTCTTTGTTACTTGCCTAGGGAGATTAGAGTATCGGTCGA”, for which the binding signal worked out at 2.44 log2 normalized intensity.

“ATTTTTCCCTTTGATATTTATCAAGATGAAGCCTAGGGAGATTAGAGTATCGGTCGA”: the binding signal was 0.736 log2 normalized intensity.

For “TTGTTCAATAAGCAATACATTGAACTTTGAGCCTAGGGAGATTAGAGTATCGGTCGA”, the binding signal was 7.41 log2 normalized intensity.

Consider “CCTATATAGTTGAGATTGTAACCGTAAATGGCCTAGGGAGATTAGAGTATCGGTCGA”, for which the binding signal worked out at 1.55 log2 normalized intensity.

Consider “CACTCAATGCAGCAGCATTGGACCCTCCCAGCCTAGGGAGATTAGAGTATCGGTCGA”, for which the binding signal was 5.46 log2 normalized intensity.

“GGTGAGATAAGAAGACTCCAGGGGACTGCCGCCTAGGGAGATTAGAGTATCGGTCGA”: the binding signal worked out at -0.872 log2 normalized intensity.

Turning to “GGACTCTGGAACCATCAGGATTCCAGAGGAGCCTAGGGAGATTAGAGTATCGGTCGA”, the binding signal was 1.86 log2 normalized intensity.

Take “AGCCTTATTCTTTGATCTCTTATCACCCTGGCCTAGGGAGATTAGAGTATCGGTCGA”: the binding signal is 1.86 log2 normalized intensity.

As to “ATTCTCTTATCTACTTTAAGATTTGACCCTGCCTAGGGAGATTAGAGTATCGGTCGA”, the binding signal came out at 5 log2 normalized intensity.

Consider “CAAGCTTGATCCAGGATCCTTCTTGACCAGGCCTAGGGAGATTAGAGTATCGGTCGA”, for which the binding signal is 0.316 log2 normalized intensity.

Consider “CGGTGAGGGATTGTTTAGGTACAAAGTCCAGCCTAGGGAGATTAGAGTATCGGTCGA”, for which the binding signal worked out at 8.35 log2 normalized intensity.

For “CATCTACCAGCGTAATTCTGGCTCTTTGAGGCCTAGGGAGATTAGAGTATCGGTCGA”, the binding signal is 0.87 log2 normalized intensity.

Turning to “GAGTTCTTCAAGTCAGTCAAAATGAATAGTGCCTAGGGAGATTAGAGTATCGGTCGA”, the binding signal amounted to 1.32 log2 normalized intensity.

Consider “AGATGGTCTCAGGTGGAGATAAGGAATTTGGCCTAGGGAGATTAGAGTATCGGTCGA”, for which the binding signal is -0.171 log2 normalized intensity.

For the sequence “TTATCTCAGATGAGACTTTGGACTTTTGAAGCCTAGGGAGATTAGAGTATCGGTCGA”, the binding signal was 7.12 log2 normalized intensity.

As to “TCCCTTTGATATTTATCAAGATGAACTTTGGCCTAGGGAGATTAGAGTATCGGTCGA”, the binding signal stood at 4.93 log2 normalized intensity.

Regarding “CTAGGAGAGTCCGGGGCAAACAAGGGCAACGCCTAGGGAGATTAGAGTATCGGTCGA”, the binding signal turned out to be -0.823 log2 normalized intensity.

Consider “ATGGAGCTGGAGGGCAAAGGTCAGAGGCTGGCCTAGGGAGATTAGAGTATCGGTCGA”, for which the binding signal was 6.39 log2 normalized intensity.

Consider “CTGCCCTTCTGACCTCCCAGGGATACTGTGGCCTAGGGAGATTAGAGTATCGGTCGA”, for which the binding signal worked out at 2.47 log2 normalized intensity.

As to “TATGTGGTGGAATGGAAAGAATATGAACTTGCCTAGGGAGATTAGAGTATCGGTCGA”, the binding signal came to 1.66 log2 normalized intensity.

“AATCCCTTAGGCTTTTGCACTTTACTCAGAGCCTAGGGAGATTAGAGTATCGGTCGA”: the binding signal was determined as 3.14 log2 normalized intensity.

Regarding “ATGCAAAGCCCTGGCTGACCTTTAGCCTGGGCCTAGGGAGATTAGAGTATCGGTCGA”, the binding signal is 6.54 log2 normalized intensity.

As for “TTCTGGTCAAAGGTCAATGAAGCTCTTGCTGCCTAGGGAGATTAGAGTATCGGTCGA”, the binding signal was 5.65 log2 normalized intensity.

“TGATAAGCAAGATGACTTTGGTCTAGACACGCCTAGGGAGATTAGAGTATCGGTCGA”: the binding signal was 0.829 log2 normalized intensity.

As for “ATCTCCAAACGAGACTTTGGACTTTGGACTGCCTAGGGAGATTAGAGTATCGGTCGA”, the binding signal is 11.8 log2 normalized intensity.

As for “ACCTTTGCCTTCTTGACATCTCTCTCTGCAGCCTAGGGAGATTAGAGTATCGGTCGA”, the binding signal worked out at 1.17 log2 normalized intensity.

As for “CTTGGGGGAGGAGGGCAACCTTTGAACTGGGCCTAGGGAGATTAGAGTATCGGTCGA”, the binding signal amounted to 5.3 log2 normalized intensity.

Take “ATCTACCCTTGACAATTCCTATTCATTCCCGCCTAGGGAGATTAGAGTATCGGTCGA”: the binding signal was found to be -0.0843 log2 normalized intensity.

Consider “TTGGACTTTGTACATTCCAAATACGATAATGCCTAGGGAGATTAGAGTATCGGTCGA”, for which the binding signal came to 5.36 log2 normalized intensity.
